# Measurements taken from ChEMBL document CHEMBL3988442, “University of Dundee, Small-Polar-MMV Screening Library” (2021).
# Molecular target: AMP-activated protein kinase, AMPK (Homo sapiens) (UniProt P54646+O43741+P54619+Q9UGJ0+Q9Y478+Q13131+Q9UGI9)
# Experiment: AMP-dependent Kinase enzyme assay. An in vitro enzyme assay that detects ADP turnover that is directly proportional to AMPK activity. This uses naive AMPK that is activated during the assay with MK-8722
# Assay type: functional
# Set-up: scale not given: direction of the effect not stated beside the values
# Settings: 30 µM
row,Compound,Percent Effect
1,c1cn(-c2nccnc2C2CCCN(C3CCOCC3)C2)cn1 (centres undefined),10.1%
2,Nc1nccnc1C(=O)NC1CCN(Cc2ccccc2)C1 (centres undefined),7.89%
3,O=C1C(N2CC[C@@H](O)C2)CCCN1Cc1cccc(C(F)(F)F)c1 (some centres undefined),5.51%
4,CCn1nc(C)cc1C(=O)OCC1CC(=O)N(Cc2ccccc2)C1 (centres undefined),38.6%
5,Cc1sc2ccccc2c1S(=O)(=O)NCCNC(=O)C(C)C,-0.0872%
6,CC1(C)CC(CN2CCC3(CCC(=O)N(CCO)C3)CC2)CCO1 (centres undefined),-1.98%
7,COc1c(C2CCCN2CC(=O)N(C)c2nccs2)c(C)nn1C (centres undefined),5.92%
8,Cc1cc(C(=O)NCCN2CCCCCC2)nn1C(C)(C)C,4.2%
9,Cc1ccc(C(=O)NCCC2CCN(C)CC2)cc1N(C)S(C)(=O)=O,-4.15%
10,CS(=O)(=O)N1CCCCC1c1ccc(Nc2cnccn2)nc1 (centres undefined),4.25%
11,CCOc1cc(NC(=O)N2CCC3(CCOCC3)C2)ccc1C,-0.853%
12,COCCNc1ncnc2c1CCN(C(=O)CC1CCC(=O)N1)CC2 (centres undefined),15.1%
13,COC1CCN(S(=O)(=O)N2CC[C@@](O)(C3CCC3)[C@H](C)C2)CC1,-3.56%
14,CC(=O)c1ccc(-c2cnn(CC(=O)Nc3ccnn3C)c2)nc1,6.15%
15,Cc1noc(C)c1-c1cccc(C2CCN(S(=O)(=O)N(C)C)CC2)n1,5.6%
16,Nc1nc(CCCNC(=O)c2ccccc2C2CCNC2)cs1 (centres undefined),-5.1%
17,Cc1noc(C)c1CC(=O)N[C@@H]1CC[C@@H](Oc2ccccc2)[C@@H]1O,5.13%
18,Cc1nn2cccnc2c1C(=O)NCc1ccccc1OCC1CC1,2.06%
19,O=C(CCn1ccnc1)N1CC[C@H](Oc2cccc(F)c2)[C@@H](O)CC1,-2.81%
